Data taken from publication PMC11006913.

Experiments:
Experiment in all cases: PBM; 200 nM protein, PBS
Conditions in all cases: dsDNA, one strand shown
HESX1 [1] = biological target: HESX1 (Homo sapiens, UniProt Q9UBX0 95-180, R165K)
SHOX [2] = biological target: SHOX (Homo sapiens, UniProt O15266 103-189)
ALX4 [3] = biological target: ALX4 (Homo sapiens, UniProt Q9H161 200-286)
ALX4 [4] = biological target: ALX4 (Homo sapiens, UniProt Q9H161 200-286, Q225E)
HESX1 [5] = biological target: HESX1 (Homo sapiens, UniProt Q9UBX0 95-180)
Chain of HESX1 (Homo sapiens, UniProt Q9UBX0 95-180) (Q9UBX0 95-180): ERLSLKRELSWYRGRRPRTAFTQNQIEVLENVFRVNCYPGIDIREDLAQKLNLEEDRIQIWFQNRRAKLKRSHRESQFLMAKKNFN

ALX1 [6] = biological target: ALX1 (Homo sapiens, UniProt Q15699 118-204, L144V)
Chain of ALX1 (Homo sapiens, UniProt Q15699 118-204, L144V) (Q15699 118-204 L144V): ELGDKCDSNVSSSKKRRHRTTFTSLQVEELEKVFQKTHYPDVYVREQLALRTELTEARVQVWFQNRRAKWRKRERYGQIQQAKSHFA

ALX3 [7] = biological target: ALX3 (Homo sapiens, UniProt O95076 139-225, N203Q)
Chain of ALX3 (Homo sapiens, UniProt O95076 139-225, N203Q) (O95076 139-225 N203Q): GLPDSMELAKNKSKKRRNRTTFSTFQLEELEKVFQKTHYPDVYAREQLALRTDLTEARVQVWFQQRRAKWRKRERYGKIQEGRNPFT

SHOX [8] = biological target: SHOX (Homo sapiens, UniProt O15266 103-189, R173C)
Chain of SHOX (Homo sapiens, UniProt O15266 103-189, R173C) (O15266 103-189 R173C): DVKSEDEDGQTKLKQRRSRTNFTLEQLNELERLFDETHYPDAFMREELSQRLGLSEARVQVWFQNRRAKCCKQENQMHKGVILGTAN

ALX1 [9] = biological target: ALX1 (Homo sapiens, UniProt Q15699 118-204, L144R)
Chain of ALX1 (Homo sapiens, UniProt Q15699 118-204, L144R) (Q15699 118-204 L144R): as the sequence (Q15699 118-204 L144V) above, with V27R counted along it

ALX3 [10] = biological target: ALX3 (Homo sapiens, UniProt O95076 139-225)
Chain of ALX3 (Homo sapiens, UniProt O95076 139-225) (O95076 139-225): as the sequence (O95076 139-225 N203Q) above, with Q65N counted along it

PROP1 [11] = biological target: PROP1 (Homo sapiens, UniProt O75360 56-141)
Chain of PROP1 (Homo sapiens, UniProt O75360 56-141) (O75360 56-141): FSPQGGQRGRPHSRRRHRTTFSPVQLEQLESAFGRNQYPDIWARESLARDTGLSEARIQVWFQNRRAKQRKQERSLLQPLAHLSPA

HESX1 [12] = biological target: HESX1 (Homo sapiens, UniProt Q9UBX0 95-180, R109Q)
Chain of HESX1 (Homo sapiens, UniProt Q9UBX0 95-180, R109Q) (Q9UBX0 95-180 R109Q): as the sequence (Q9UBX0 95-180) above, with R15Q counted along it

PROP1 [13] = biological target: PROP1 (Homo sapiens, UniProt O75360 56-141, R99H)
Chain of PROP1 (Homo sapiens, UniProt O75360 56-141, R99H) (O75360 56-141 R99H): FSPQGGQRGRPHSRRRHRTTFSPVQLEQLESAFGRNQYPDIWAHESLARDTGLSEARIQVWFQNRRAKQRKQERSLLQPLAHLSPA

ALX3 [14] = biological target: ALX3 (Homo sapiens, UniProt O95076 139-225, L168Q)
Chain of ALX3 (Homo sapiens, UniProt O95076 139-225, L168Q) (O95076 139-225 L168Q): as the sequence (O95076 139-225 N203Q) above, with L30Q, Q65N counted along it

HESX1 [15] = biological target: HESX1 (Homo sapiens, UniProt Q9UBX0 95-180, P111T)
Chain of HESX1 (Homo sapiens, UniProt Q9UBX0 95-180, P111T) (Q9UBX0 95-180 P111T): as the sequence (Q9UBX0 95-180) above, with P17T counted along it

ALX3 [16] = biological target: ALX3 (Homo sapiens, UniProt O95076 139-225, L168V)
Chain of ALX3 (Homo sapiens, UniProt O95076 139-225, L168V) (O95076 139-225 L168V): as the sequence (O95076 139-225 N203Q) above, with L30V, Q65N counted along it

PROP1 [17] = biological target: PROP1 (Homo sapiens, UniProt O75360 56-141, F88S)
Chain of PROP1 (Homo sapiens, UniProt O75360 56-141, F88S) (O75360 56-141 F88S): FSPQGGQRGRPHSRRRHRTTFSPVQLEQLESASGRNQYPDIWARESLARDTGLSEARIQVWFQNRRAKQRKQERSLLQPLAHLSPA

HESX1 [18] = biological target: HESX1 (Homo sapiens, UniProt Q9UBX0 95-180, F115L)
Chain of HESX1 (Homo sapiens, UniProt Q9UBX0 95-180, F115L) (Q9UBX0 95-180 F115L): as the sequence (Q9UBX0 95-180) above, with F21L counted along it

ALX1 [19] = biological target: ALX1 (Homo sapiens, UniProt Q15699 118-204)
Chain of ALX1 (Homo sapiens, UniProt Q15699 118-204) (Q15699 118-204): as the sequence (Q15699 118-204 L144V) above, with V27L counted along it

ALX3 [20] = biological target: ALX3 (Homo sapiens, UniProt O95076 139-225, N203S)
Chain of ALX3 (Homo sapiens, UniProt O95076 139-225, N203S) (O95076 139-225 N203S): as the sequence (O95076 139-225 N203Q) above, with Q65S counted along it

Chain of ALX4 (Homo sapiens, UniProt Q9H161 200-286, Q225E) (Q9H161 200-286 Q225E): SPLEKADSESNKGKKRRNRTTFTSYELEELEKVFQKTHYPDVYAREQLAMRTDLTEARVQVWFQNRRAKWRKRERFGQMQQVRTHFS
Chain of ALX4 (Homo sapiens, UniProt Q9H161 200-286) (Q9H161 200-286): as the sequence (Q9H161 200-286 Q225E) above, with E26Q counted along it
Chain of HESX1 (Homo sapiens, UniProt Q9UBX0 95-180, R165K) (Q9UBX0 95-180 R165K): as the sequence (Q9UBX0 95-180) above, with R71K counted along it
Chain of SHOX (Homo sapiens, UniProt O15266 103-189) (O15266 103-189): as the sequence (O15266 103-189 R173C) above, with C71R counted along it

Sequence | binding signal (HESX1 [1]) | binding signal (SHOX [2]) | binding signal (ALX4 [3]) | binding signal (ALX4 [4]) | binding signal (HESX1 [5]) | binding signal (ALX1 [6]) | binding signal (ALX3 [7]) | binding signal (SHOX [8]) | binding signal (ALX1 [9]) | binding signal (ALX3 [10]) | binding signal (PROP1 [11]) | binding signal (HESX1 [12]) | binding signal (PROP1 [13]) | binding signal (ALX3 [14]) | binding signal (HESX1 [15]) | binding signal (ALX3 [16]) | binding signal (PROP1 [17]) | binding signal (HESX1 [18]) | binding signal (ALX1 [19]) | binding signal (ALX3 [20])
AATTAAGA | 11.6 upbm affinity estimate (log intensity, higher = more binding, comparable within an allelic series) | 11.7 upbm affinity estimate (log intensity, higher = more binding, comparable within an allelic series) | 13.6 upbm affinity estimate (log intensity, higher = more binding, comparable within an allelic series) | 12.8 upbm affinity estimate (log intensity, higher = more binding, comparable within an allelic series) | 11.6 upbm affinity estimate (log intensity, higher = more binding, comparable within an allelic series) | 11.7 upbm affinity estimate (log intensity, higher = more binding, comparable within an allelic series) | 8.44 upbm affinity estimate (log intensity, higher = more binding, comparable within an allelic series) | 9.59 upbm affinity estimate (log intensity, higher = more binding, comparable within an allelic series) | 11.3 upbm affinity estimate (log intensity, higher = more binding, comparable within an allelic series) | 12.4 upbm affinity estimate (log intensity, higher = more binding, comparable within an allelic series) | 11.2 upbm affinity estimate (log intensity, higher = more binding, comparable within an allelic series) | 9.03 upbm affinity estimate (log intensity, higher = more binding, comparable within an allelic series) | 10.9 upbm affinity estimate (log intensity, higher = more binding, comparable within an allelic series) | 10.4 upbm affinity estimate (log intensity, higher = more binding, comparable within an allelic series) | 10.5 upbm affinity estimate (log intensity, higher = more binding, comparable within an allelic series) | 9.95 upbm affinity estimate (log intensity, higher = more binding, comparable within an allelic series) | 7.71 upbm affinity estimate (log intensity, higher = more binding, comparable within an allelic series) | 7.79 upbm affinity estimate (log intensity, higher = more binding, comparable within an allelic series) | 12.1 upbm affinity estimate (log intensity, higher = more binding, comparable within an allelic series) | 8.55 upbm affinity estimate (log intensity, higher = more binding, comparable within an allelic series)
AATTAGCC | 11.4 upbm affinity estimate (log intensity, higher = more binding, comparable within an allelic series) | 11.9 upbm affinity estimate (log intensity, higher = more binding, comparable within an allelic series) | 13.8 upbm affinity estimate (log intensity, higher = more binding, comparable within an allelic series) | 12.6 upbm affinity estimate (log intensity, higher = more binding, comparable within an allelic series) | 11.5 upbm affinity estimate (log intensity, higher = more binding, comparable within an allelic series) | 11.2 upbm affinity estimate (log intensity, higher = more binding, comparable within an allelic series) | 8.15 upbm affinity estimate (log intensity, higher = more binding, comparable within an allelic series) | 9.22 upbm affinity estimate (log intensity, higher = more binding, comparable within an allelic series) | 10.8 upbm affinity estimate (log intensity, higher = more binding, comparable within an allelic series) | 12.3 upbm affinity estimate (log intensity, higher = more binding, comparable within an allelic series) |  | 8.71 upbm affinity estimate (log intensity, higher = more binding, comparable within an allelic series) | 10.8 upbm affinity estimate (log intensity, higher = more binding, comparable within an allelic series) | 10.1 upbm affinity estimate (log intensity, higher = more binding, comparable within an allelic series) | 10.2 upbm affinity estimate (log intensity, higher = more binding, comparable within an allelic series) | 9.65 upbm affinity estimate (log intensity, higher = more binding, comparable within an allelic series) |  | 7.46 upbm affinity estimate (log intensity, higher = more binding, comparable within an allelic series) | 12.4 upbm affinity estimate (log intensity, higher = more binding, comparable within an allelic series) | 8.23 upbm affinity estimate (log intensity, higher = more binding, comparable within an allelic series)
GCCAATTA | 13.5 upbm affinity estimate (log intensity, higher = more binding, comparable within an allelic series) | 12.5 upbm affinity estimate (log intensity, higher = more binding, comparable within an allelic series) | 14 upbm affinity estimate (log intensity, higher = more binding, comparable within an allelic series) | 13.6 upbm affinity estimate (log intensity, higher = more binding, comparable within an allelic series) | 13.3 upbm affinity estimate (log intensity, higher = more binding, comparable within an allelic series) | 11.9 upbm affinity estimate (log intensity, higher = more binding, comparable within an allelic series) | 8.33 upbm affinity estimate (log intensity, higher = more binding, comparable within an allelic series) | 9.95 upbm affinity estimate (log intensity, higher = more binding, comparable within an allelic series) | 11.7 upbm affinity estimate (log intensity, higher = more binding, comparable within an allelic series) | 12.6 upbm affinity estimate (log intensity, higher = more binding, comparable within an allelic series) | 11.6 upbm affinity estimate (log intensity, higher = more binding, comparable within an allelic series) | 10.3 upbm affinity estimate (log intensity, higher = more binding, comparable within an allelic series) | 11.9 upbm affinity estimate (log intensity, higher = more binding, comparable within an allelic series) | 10.9 upbm affinity estimate (log intensity, higher = more binding, comparable within an allelic series) | 12.1 upbm affinity estimate (log intensity, higher = more binding, comparable within an allelic series) | 10.4 upbm affinity estimate (log intensity, higher = more binding, comparable within an allelic series) | 7.64 upbm affinity estimate (log intensity, higher = more binding, comparable within an allelic series) | 7.99 upbm affinity estimate (log intensity, higher = more binding, comparable within an allelic series) | 12.6 upbm affinity estimate (log intensity, higher = more binding, comparable within an allelic series) | 8.5 upbm affinity estimate (log intensity, higher = more binding, comparable within an allelic series)
CAATTATA | 12.8 upbm affinity estimate (log intensity, higher = more binding, comparable within an allelic series) | 12.2 upbm affinity estimate (log intensity, higher = more binding, comparable within an allelic series) | 13.8 upbm affinity estimate (log intensity, higher = more binding, comparable within an allelic series) | 13.4 upbm affinity estimate (log intensity, higher = more binding, comparable within an allelic series) | 12.8 upbm affinity estimate (log intensity, higher = more binding, comparable within an allelic series) | 11.7 upbm affinity estimate (log intensity, higher = more binding, comparable within an allelic series) | 8.6 upbm affinity estimate (log intensity, higher = more binding, comparable within an allelic series) | 9.46 upbm affinity estimate (log intensity, higher = more binding, comparable within an allelic series) | 11.4 upbm affinity estimate (log intensity, higher = more binding, comparable within an allelic series) | 12.5 upbm affinity estimate (log intensity, higher = more binding, comparable within an allelic series) | 11.4 upbm affinity estimate (log intensity, higher = more binding, comparable within an allelic series) | 8.93 upbm affinity estimate (log intensity, higher = more binding, comparable within an allelic series) | 11.5 upbm affinity estimate (log intensity, higher = more binding, comparable within an allelic series) | 10.7 upbm affinity estimate (log intensity, higher = more binding, comparable within an allelic series) | 11.4 upbm affinity estimate (log intensity, higher = more binding, comparable within an allelic series) | 10.2 upbm affinity estimate (log intensity, higher = more binding, comparable within an allelic series) | 7.86 upbm affinity estimate (log intensity, higher = more binding, comparable within an allelic series) | 8.06 upbm affinity estimate (log intensity, higher = more binding, comparable within an allelic series) | 12.3 upbm affinity estimate (log intensity, higher = more binding, comparable within an allelic series) | 8.66 upbm affinity estimate (log intensity, higher = more binding, comparable within an allelic series)
AATTAACT | 12.1 upbm affinity estimate (log intensity, higher = more binding, comparable within an allelic series) | 11.8 upbm affinity estimate (log intensity, higher = more binding, comparable within an allelic series) | 13.9 upbm affinity estimate (log intensity, higher = more binding, comparable within an allelic series) | 13.4 upbm affinity estimate (log intensity, higher = more binding, comparable within an allelic series) | 12.2 upbm affinity estimate (log intensity, higher = more binding, comparable within an allelic series) | 11.7 upbm affinity estimate (log intensity, higher = more binding, comparable within an allelic series) | 8.48 upbm affinity estimate (log intensity, higher = more binding, comparable within an allelic series) | 9.37 upbm affinity estimate (log intensity, higher = more binding, comparable within an allelic series) | 11.4 upbm affinity estimate (log intensity, higher = more binding, comparable within an allelic series) | 12.5 upbm affinity estimate (log intensity, higher = more binding, comparable within an allelic series) | 11.5 upbm affinity estimate (log intensity, higher = more binding, comparable within an allelic series) | 9.2 upbm affinity estimate (log intensity, higher = more binding, comparable within an allelic series) | 11.4 upbm affinity estimate (log intensity, higher = more binding, comparable within an allelic series) | 10.7 upbm affinity estimate (log intensity, higher = more binding, comparable within an allelic series) | 10.7 upbm affinity estimate (log intensity, higher = more binding, comparable within an allelic series) | 10.2 upbm affinity estimate (log intensity, higher = more binding, comparable within an allelic series) | 7.8 upbm affinity estimate (log intensity, higher = more binding, comparable within an allelic series) | 7.81 upbm affinity estimate (log intensity, higher = more binding, comparable within an allelic series) | 12.3 upbm affinity estimate (log intensity, higher = more binding, comparable within an allelic series) | 8.69 upbm affinity estimate (log intensity, higher = more binding, comparable within an allelic series)
CAATTACA | 11.6 upbm affinity estimate (log intensity, higher = more binding, comparable within an allelic series) | 11.4 upbm affinity estimate (log intensity, higher = more binding, comparable within an allelic series) |  |  | 11.9 upbm affinity estimate (log intensity, higher = more binding, comparable within an allelic series) |  |  | 9.07 upbm affinity estimate (log intensity, higher = more binding, comparable within an allelic series) |  |  |  | 8.6 upbm affinity estimate (log intensity, higher = more binding, comparable within an allelic series) | 10.8 upbm affinity estimate (log intensity, higher = more binding, comparable within an allelic series) |  | 10.2 upbm affinity estimate (log intensity, higher = more binding, comparable within an allelic series) |  |  | 7.44 upbm affinity estimate (log intensity, higher = more binding, comparable within an allelic series) |  | 
CCCAGGCG | 6.31 upbm affinity estimate (log intensity, higher = more binding, comparable within an allelic series) | 6.92 upbm affinity estimate (log intensity, higher = more binding, comparable within an allelic series) |  |  | 6.34 upbm affinity estimate (log intensity, higher = more binding, comparable within an allelic series) |  |  | 7.04 upbm affinity estimate (log intensity, higher = more binding, comparable within an allelic series) |  |  |  | 6.42 upbm affinity estimate (log intensity, higher = more binding, comparable within an allelic series) |  |  | 6.32 upbm affinity estimate (log intensity, higher = more binding, comparable within an allelic series) |  |  | 6.49 upbm affinity estimate (log intensity, higher = more binding, comparable within an allelic series) |  | 
AATTAGCG | 11.8 upbm affinity estimate (log intensity, higher = more binding, comparable within an allelic series) | 12 upbm affinity estimate (log intensity, higher = more binding, comparable within an allelic series) | 13.9 upbm affinity estimate (log intensity, higher = more binding, comparable within an allelic series) | 13.1 upbm affinity estimate (log intensity, higher = more binding, comparable within an allelic series) | 11.9 upbm affinity estimate (log intensity, higher = more binding, comparable within an allelic series) | 11.7 upbm affinity estimate (log intensity, higher = more binding, comparable within an allelic series) | 8.21 upbm affinity estimate (log intensity, higher = more binding, comparable within an allelic series) | 9.63 upbm affinity estimate (log intensity, higher = more binding, comparable within an allelic series) | 11.3 upbm affinity estimate (log intensity, higher = more binding, comparable within an allelic series) | 12.4 upbm affinity estimate (log intensity, higher = more binding, comparable within an allelic series) | 11.2 upbm affinity estimate (log intensity, higher = more binding, comparable within an allelic series) | 8.95 upbm affinity estimate (log intensity, higher = more binding, comparable within an allelic series) | 11.2 upbm affinity estimate (log intensity, higher = more binding, comparable within an allelic series) | 10.4 upbm affinity estimate (log intensity, higher = more binding, comparable within an allelic series) | 10.6 upbm affinity estimate (log intensity, higher = more binding, comparable within an allelic series) | 9.93 upbm affinity estimate (log intensity, higher = more binding, comparable within an allelic series) | 7.48 upbm affinity estimate (log intensity, higher = more binding, comparable within an allelic series) | 7.68 upbm affinity estimate (log intensity, higher = more binding, comparable within an allelic series) | 12.6 upbm affinity estimate (log intensity, higher = more binding, comparable within an allelic series) | 8.38 upbm affinity estimate (log intensity, higher = more binding, comparable within an allelic series)
